Bioassay records (PubChem)
Rows were chosen to be rich in hits. Some 12% of all compounds tested hit in one or more screens of this group.
G9a inh = G9a (human) methyltransferase inhibition. Q96KQ7. G9a H3K9 monomethylation, AlphaScreen, 2 h. Potency, µM (titrated, usually from 102 µM), without a hit: at the highest dose activity, negative = inhibition, hits mostly inhibitors. 8.8% of 350,000 active. AID 504332; also: % is scaled to controls: 0 for no effect and ±100 for the full control effect; nearly all actives have a fitted effect of over 75% in size
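Compounds were preincubated with 20 nM G9a for 15 min, after which biotinylated H3K9 peptide (500 nM) and SAM (20 uM) started a 2 h room-temperature reaction. Monomethylated product was quantified by antibody-based AlphaScreen chemiluminescence.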
Sfp PPTase inh = blocks B. subtilis Sfp PPTase activity; Potency, µM, for inactives: largest response in the series, negative = inhibition, usual class: inhibitors; Biochemical Sfp PPTase activity, qHTS; Q9F4F7; 3.5% of 310,000 active;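 also: the enzyme is Sfp with the accession as filed and its product quenches rhodamine fluorescence; 0% = enzyme reaction without inhibitor and -100% = no enzyme wells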
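Buffer: 50 mM Hepes-Na pH 7.6, 10 mM MgCl2, 0.01% Nonidet P-40, 0.01% BSA. Enzyme 15 nM, pre-exposed to compound 15 min; substrates then added and fluorescence change tracked over 30 min.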
HP1b binding inh = HP1-beta chromodomain-methylated histone interaction inhibition; Potency, µM (doses to about 114 µM), inactives show at the highest dose activity change, negative = inhibition, most hits filed as inhibitors; AlphaScreen HP1-beta / biotin-H3K9me3 peptide binding; P83916; AID 540317; 0.56% of 390,000 active; also: nearly all actives have a fitted effect of over 70% in size
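AlphaScreen: HP1-beta (50 nM) preformed 30 min with biotin-H3(1-18)K9me3 peptide (50 nM) in PBS pH 7.4, 0.01% Tween-20. Compound added for 30 min at RT, then streptavidin donor/nickel chelate acceptor beads (10 ug/mL) for 30 min.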
JMJD2A Tudor inh = inhibitors of human JMJD2A Tudor domain; O75164; AlphaScreen JMJD2A-Tudor / H3K4me3 peptide binding; Potency, µM (highest dose often 114 µM), without a hit: top-dose activity change, negative = inhibition, hits mostly inhibitors; 4.4% of 390,000 active; AID 504339; also: % is scaled to controls: 0 for no effect and ±100 for the full control effect; nearly all actives have a fitted effect of over 50% in size
L3MBTL1 inh = inhibitors of human L3MBTL1; Q9Y468; AlphaScreen L3MBTL1–H3K9me1 peptide binding; Potency, µM (titrated, usually from 57.1 µM), for the others: at the highest dose activity, negative = inhibition, hits mostly inhibitors; 0.66% of 230,000 active; also: % is scaled to controls: 0 for no effect and ±100 for the full control effect; nearly all actives have a fitted effect of over 60% in size
Target sequence (Q9Y468 whole entry, looked up): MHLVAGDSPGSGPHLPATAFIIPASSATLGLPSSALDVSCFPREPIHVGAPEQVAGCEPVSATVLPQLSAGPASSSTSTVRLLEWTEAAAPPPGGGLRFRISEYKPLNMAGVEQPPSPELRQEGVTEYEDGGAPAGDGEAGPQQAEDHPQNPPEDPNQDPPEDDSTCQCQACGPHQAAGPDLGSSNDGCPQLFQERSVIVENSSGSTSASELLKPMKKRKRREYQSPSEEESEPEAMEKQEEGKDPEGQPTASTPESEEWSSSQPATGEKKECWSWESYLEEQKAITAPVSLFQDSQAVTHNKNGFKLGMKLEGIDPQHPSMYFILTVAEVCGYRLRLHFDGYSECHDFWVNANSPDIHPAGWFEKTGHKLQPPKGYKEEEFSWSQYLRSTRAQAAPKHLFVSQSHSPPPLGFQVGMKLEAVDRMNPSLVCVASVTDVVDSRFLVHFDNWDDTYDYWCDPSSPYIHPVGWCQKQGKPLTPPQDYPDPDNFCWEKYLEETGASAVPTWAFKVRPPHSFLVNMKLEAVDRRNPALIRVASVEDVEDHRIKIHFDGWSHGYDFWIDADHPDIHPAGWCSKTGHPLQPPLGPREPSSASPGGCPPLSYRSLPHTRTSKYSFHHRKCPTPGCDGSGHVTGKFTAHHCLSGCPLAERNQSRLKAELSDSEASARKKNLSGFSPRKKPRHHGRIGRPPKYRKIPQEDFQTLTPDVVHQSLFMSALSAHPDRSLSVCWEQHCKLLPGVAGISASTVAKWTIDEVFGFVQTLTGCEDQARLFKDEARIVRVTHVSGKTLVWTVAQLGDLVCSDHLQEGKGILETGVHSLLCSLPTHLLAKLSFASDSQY
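AlphaScreen assay: L3MBTL1 (50 nM final) was preincubated 30 min at room temperature with biotinylated H3(1-15)K9me1 peptide (75 nM final), then 30 min with library compounds; streptavidin donor and nickel chelate acceptor beads (10 ug/mL final) added, 30 min dark.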
BAZ2B block = BAZ2B (human) inhibition | Q9UIF8 | AlphaScreen BAZ2B-H3K14Ac peptide displacement | Potency, µM (doses to about 114 µM), for inactives: at the top dose activity change, negative = inhibition, most hits filed as inhibitors | 4.4% of 360,000 active | AID 504333; also: % is scaled to controls: 0 for no effect and ±100 for the full control effect; nearly all actives have a fitted effect of over 60% in size
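AlphaScreen luminescence quantifies BAZ2B engagement of H3K14Ac peptide; the protein and biotinylated peptide are both at 50 nM final, buffer PBS pH 7.4 with 0.01% Tween-20, all steps at room temperature.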
An asterisk follows results filed as active; ! = not active in a repeat; [ ] = remark or other dose. Calls follow the shape of the dose curve; as a rule, active = well fitted curve in the direction sought with a large enough effect; inconclusive = small, poorly fitted or top-dose-only effect, or another doubt; inactive = no such curve, though single readings can be large; an effect the other way counts as inactive or inconclusive. Potency is read from the fitted curve at half-maximal effect.

Screening O=C(CCNS(=O)(=O)c1ccc(Br)cc1)NCCc1ccccc1 returned G9a inh -15%, Sfp PPTase inh 11%, HP1b binding inh 25%, JMJD2A Tudor inh -8% and BAZ2B block -6%[57.1 µM].
For O=C(Nc1ccccc1)C(Cc1cccs1)c1nn[nH]n1 (stereo not given) the results were G9a inh -35%[59 µM], Sfp PPTase inh -8%, HP1b binding inh 40%, JMJD2A Tudor inh -15% and BAZ2B block -25%.
Screening CC(C)OCCCn1c(=O)c2ccccc2n2c(-c3ccc(F)cc3)nnc12 returned G9a inh 28µM*, HP1b binding inh -1%, JMJD2A Tudor inh inconclusive and BAZ2B block inconclusive.
O=c1c2sccc2[nH]c(=S)n1Cc1ccccc1 was read as G9a inh 10µM*, Sfp PPTase inh -18%, HP1b binding inh 27%, JMJD2A Tudor inh -23%, L3MBTL1 inh -2% and BAZ2B block 10%.
Screening O=C(/C(C=Nc1ccc(Br)cc1)=C(/O)c1ccco1)C(F)(F)F returned G9a inh 45µM*, Sfp PPTase inh 6%, HP1b binding inh 38%, JMJD2A Tudor inh -25%, L3MBTL1 inh 13% and BAZ2B block -1%.
`Fc1ccc(COc2cccc3cccnc23)cc1` gave G9a inh 26%, Sfp PPTase inh 21%, HP1b binding inh 35%, JMJD2A Tudor inh -8%, L3MBTL1 inh -5% and BAZ2B block 1%.
`N[C@@](C(=O)O)(c1ccc(P(=O)(O)O)cc1)C1CC1` gave Sfp PPTase inh -3%.
For CC(C)NCC(O)c1ccc(O)c(O)c1 (stereo not given) the results were G9a inh 14µM*!, Sfp PPTase inh -24%, HP1b binding inh 11%, JMJD2A Tudor inh -7% and BAZ2B block -27%.
For Cc1cccc(C(=O)NCC(=O)N(C)CC(=O)Nc2ccc(N3CCOCC3)cc2)c1 the results were G9a inh inconclusive, Sfp PPTase inh 6%, HP1b binding inh 24%, JMJD2A Tudor inh 1% and BAZ2B block -16%.
For OC(CNc1ccccc1)Cn1ccc2ccccc21 (stereo not given) the results were G9a inh 32µM*, Sfp PPTase inh -29%, HP1b binding inh inconclusive, JMJD2A Tudor inh 4µM*, L3MBTL1 inh -24% and BAZ2B block 35µM*.
OC1(c2ccc3ccccc3c2)CCN(Cc2ccccc2)C1 (stereo not given) was read as G9a inh -44%, Sfp PPTase inh 89µM*, HP1b binding inh 32%, JMJD2A Tudor inh -14% and BAZ2B block 8%.
Screening COc1ccc(-c2cc(-c3n[nH]c(=S)n3-c3ccccc3Cl)[nH]n2)cc1 returned G9a inh 7.9µM*, Sfp PPTase inh 10%, HP1b binding inh 20%, JMJD2A Tudor inh -20%, L3MBTL1 inh -17% and BAZ2B block -35%.
O=C(O)/C=C/C(=O)Nc1ccc(Oc2ccc(NC(=O)/C=C/C(=O)O)cc2)cc1 was read as G9a inh inconclusive, Sfp PPTase inh -13%, L3MBTL1 inh 25µM* and BAZ2B block 50µM*.
`O=C1Nc2ccccc2/C1=C/C(=O)c1cccs1` gave G9a inh inconclusive, Sfp PPTase inh 45µM*, HP1b binding inh -25%, JMJD2A Tudor inh -27%[57.1 µM] and BAZ2B block 35µM*.
For Cc1ccc(S(=O)(=O)c2nc(Nc3ccccc3N3CCOCC3)sc2Cl)cc1 the results were G9a inh -2%[0.501 µM], Sfp PPTase inh -8%, HP1b binding inh 1%, JMJD2A Tudor inh -25%, L3MBTL1 inh 32% and BAZ2B block 54%.
Cc1cc(C)cc(NC(=O)C(=O)NCCc2sc(-c3cccc(F)c3)nc2C)c1 was read as G9a inh -1%[59 µM], HP1b binding inh 20%[57 µM], JMJD2A Tudor inh -4% and BAZ2B block -3%.
Screening Cc1cc(C)c2cc(C#N)c(N3CCCC3)nc2c1 returned G9a inh -37%[12.7 µM], Sfp PPTase inh 45µM*, HP1b binding inh 84%, JMJD2A Tudor inh 39%[11.4 µM] and BAZ2B block 66%.
Screening O=C1C=C(N(CCO)Cc2ccccc2)c2ccccc2C1=O returned G9a inh 50µM*, Sfp PPTase inh 2%, HP1b binding inh inconclusive, JMJD2A Tudor inh -35%, L3MBTL1 inh inconclusive and BAZ2B block inconclusive.
Screening Cn1c2cc(Br)sc2c2cnn(Cc3c(F)cccc3F)c(=O)c21 returned G9a inh -31%[12.7 µM], L3MBTL1 inh -8% and BAZ2B block 8%.
For C/C=C/c1ccc(OCCCNC)c(OC)c1 the results were G9a inh 16µM*, Sfp PPTase inh -21%, HP1b binding inh inconclusive, JMJD2A Tudor inh 1.1µM* and BAZ2B block 50µM*.
For CCCC(CCC)C(=O)Nc1nnc2n1CCS2 the results were G9a inh inconclusive, HP1b binding inh 5%[57 µM], JMJD2A Tudor inh inconclusive and BAZ2B block -7%.
`CN1CCN(C2=Cc3ccccc3Sc3cc(F)ccc32)CC1` gave G9a inh inconclusive, Sfp PPTase inh -11%, HP1b binding inh -2%, JMJD2A Tudor inh -34%, L3MBTL1 inh -10% and BAZ2B block inconclusive.
CCOc1ccc(S(=O)(=O)/N=C(/c2ccccc2)N(C)C)cc1 was read as G9a inh -5%, Sfp PPTase inh 17%, HP1b binding inh 60%, JMJD2A Tudor inh 1%, L3MBTL1 inh 4% and BAZ2B block 5%.
COc1cc(/C=C2\CC/C(=C\c3ccc(OCCO)c(OC)c3)C2=O)ccc1OCCO was read as G9a inh 45µM*, Sfp PPTase inh -16%, HP1b binding inh -2%, JMJD2A Tudor inh -18%, L3MBTL1 inh -3% and BAZ2B block -21%.
CC(C)(C)OC(=O)Cc1nnc(C(C(=O)OCc2ccccc2)c2ccccc2)s1 (stereo not given) was read as JMJD2A Tudor inh -8%.
Screening CC(C)C1C(c2ccccc2)N(C)C(c2ccccc2)CC1(O)c1ccccc1 (stereo not given) returned G9a inh 31%[12.7 µM], Sfp PPTase inh 21%, HP1b binding inh 23%, JMJD2A Tudor inh -7% and BAZ2B block 7%.
S=C(Nc1ccc(N2CCOCC2)cc1)Nc1ccc2snnc2c1 was read as G9a inh 28µM*, Sfp PPTase inh -67%, HP1b binding inh -13%, JMJD2A Tudor inh inconclusive and BAZ2B block -32%.
